# Screening results as filed in PubChem.
# FadD28 FP inh = inhibitors of Mycobacterium tuberculosis FadD28 bisubstrate binding. FadD28 bisubstrate probe binding, fluorescence polarization. inhibition, % at 12.5 µM. 0.22% of 360,000 active; in the data active means inhibition above about 8.5%, passing the limit was not always enough
# Mtb bLac sens = beta-lactam sensitization of Mtb H37Rv; M. tuberculosis H37Rv growth with meropenem, percent inhibition; inhibition, % at 25 µM; 0.27% of 330,000 active; call rule not given here;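 further: growth measured after seven days incubation then overnight dye step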
# Vc quorum ag = quorum light induction in luxS cqsA deficient V. cholerae | V. cholerae BH1578 lux reporter, luminescence, 6 h | activation, % at 18.7 µM | 0.16% of 350,000 active; in the data active means activation mostly above about 9.7%, no sharp cut-off
# Rv3671c protease = inhibitors of M. tuberculosis serine protease Rv3671c; P9WHR9; inhibition, % at 5.96 µM; 0.048% of 320,000 active; in the data active means inhibition above about 38%;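 further: extracellular domain of Rv3671c used as enzyme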
# Target sequence (P9WHR9 whole entry, looked up, the tested form may be a part): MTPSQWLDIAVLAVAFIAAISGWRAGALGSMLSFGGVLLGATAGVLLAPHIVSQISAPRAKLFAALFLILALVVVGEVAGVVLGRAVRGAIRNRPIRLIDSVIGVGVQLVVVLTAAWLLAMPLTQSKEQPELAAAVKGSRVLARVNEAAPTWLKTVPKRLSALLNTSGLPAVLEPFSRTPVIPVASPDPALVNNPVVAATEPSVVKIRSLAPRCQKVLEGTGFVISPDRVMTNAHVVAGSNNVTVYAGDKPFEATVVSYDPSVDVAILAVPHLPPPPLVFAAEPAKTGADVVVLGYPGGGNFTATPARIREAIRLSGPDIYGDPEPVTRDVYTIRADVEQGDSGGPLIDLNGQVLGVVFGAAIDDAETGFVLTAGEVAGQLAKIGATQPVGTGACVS
# MazEF act = activators of E. coli MazEF toxin-antitoxin RNase; P0AE70; FAM/BHQ RNA-DNA oligo cleavage fluorescence, 5 h; activation, % at 20 µM; 0.32% of 350,000 active; in the data active means activation above about 50%
# Target sequence (P0AE70 whole entry, looked up): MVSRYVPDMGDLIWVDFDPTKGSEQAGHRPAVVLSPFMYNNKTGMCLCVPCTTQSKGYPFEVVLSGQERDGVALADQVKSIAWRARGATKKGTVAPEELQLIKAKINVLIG
# Mtb UGM inh = blocks M. tuberculosis UGM enzyme. purified UGM, fluorescence polarization probe displacement. inhibition, % at 10 µM. 0.06% of 320,000 active; in the data active means inhibition above about 10%, passing the limit was not always enough
# A number is an active result; – = inactive; ? = inconclusive; · = no result shown; + = active, no number. The list is not random: actives were taken first. Their share in the collection is about 0.74%.
SMILES,FadD28 FP inh,Mtb bLac sens,Vc quorum ag,Rv3671c protease,MazEF act,Mtb UGM inh
Cc1cc(C)c(NC(=O)CN(C)C(=O)C2CC(=O)N(c3cccc4ccccc34)C2)c(C)c1 (stereo not given),–,–,–,–,–,·
COc1cccc(CNC23CC4CC(CC(C4)C2)C3)c1OCc1ccccc1,–,–,–,–,–,–
COc1ccc(CCNC(=O)Nc2nc(C(N)C3CCCCC3)cs2)cc1OC (stereo not given),–,·,–,·,·,·
COC(=O)c1[nH]c2ccc(Cl)cc2c1NC(=O)c1ccccc1[N+](=O)[O-],–,–,–,–,–,–
CN(C)C(=S)Nc1cccc(-c2n[nH]c(=S)o2)c1,–,–,–,–,–,–
COc1ccccc1C(=O)Nc1cccc(NC(=O)c2ccccc2C)c1,–,–,–,·,–,–
Cc1ccc([N+](=O)[O-])cc1-c1[nH]c(-c2ccc(O)c(O)c2)nc1-c1ccccc1,13,–,25,–,–,–
Cc1cc(C(=O)OCC(=O)NC2CCS(=O)(=O)C2)c2ccccc2n1 (stereo not given),–,–,–,–,–,–
COc1cc(/C=N/NC(=O)c2cccnc2)ccc1OC(=O)c1cc(OC)c(OC)c(OC)c1,–,–,–,–,–,–
COc1ccccc1C(=O)NC(CCSC)C(=O)OCC(=O)N1CCCC1=O (stereo not given),·,–,–,–,–,–
O=C(Nc1cccc2ncccc12)c1ccc(F)cc1,–,–,–,–,–,–
COc1cc2cc(CN(Cc3nnnn3Cc3ccco3)C3CCCCC3)c(=O)[nH]c2cc1OC,–,–,33,–,–,–
CCNC(=O)C1(C)CCCN(C(=O)c2cc(C)n(C(C)(C)C)n2)C1 (stereo not given),–,·,–,·,·,·
CC(=O)Nc1ccc(S(=O)(=O)NCCC(=O)OCC(=O)N2CCN(C(=O)c3ccco3)CC2)cc1,–,–,–,–,–,–
O=C(Nc1cccc(Cl)c1)c1ccc(NCC2CCCO2)c([N+](=O)[O-])c1 (stereo not given),–,–,–,–,67,–
COC(=O)CN1C(=O)N/C(=C/c2cc3c(cc2OC)OCO3)C1=O,–,–,–,–,–,–
Cc1c(C(=O)NCc2ccc(S(N)(=O)=O)cc2)oc2ccc(Cl)cc12,–,–,–,–,–,–
N#C/C(=C(/O)c1ccc([N+](=O)[O-])o1)c1nc2ccccc2[nH]1,–,–,35,–,141,–
Cc1cccc(CN2C(=O)N/C(=C/c3ccc(C)s3)C2=O)c1,–,–,–,–,189.5,–
COc1ccccc1NC(=O)c1oc2ccccc2c1C,–,·,–,·,–,·
CCCCCCn1c(=O)[nH]c2nc3cc(N)ccc3nc2c1=O,·,–,·,–,364.0,–
COc1ccccc1NC(=O)/C(=N/OCc1ccc(F)cc1)C(C)=O,–,–,–,–,74.6,–
O=c1ccc2cc3c([nH]c4ccc(Br)cc43)oc-2c1O,21.5,–,–,–,·,–
Cc1ccc2c(c1)CC1(CN2C)C(=O)OC2(CCCCC2)OC1=O,–,–,17,–,–,–
CSc1ccccc1N=CC1=C(O)CC(C)(C)CC1=O,–,–,17.9,–,–,–
SMILES,FadD28 FP inh,Mtb bLac sens,Vc quorum ag,Rv3671c protease,MazEF act,Mtb UGM inh
COc1cc2[nH]c(=O)n(Cc3ccc(C(=O)NC4CCCC4)cc3)c(=O)c2cc1OC,–,–,–,–,87.5,–
COc1ccc(NC(=O)c2ccc(-c3ccc([N+](=O)[O-])cc3)o2)cc1,–,–,–,–,–,–
COc1ccccc1NC1=C(NC(C)=O)C(=O)c2ccccc2C1=O,–,·,–,·,218,·
Cc1ccccc1OCC(=O)OCC(=O)NCc1ccc2c(c1)OCO2,–,–,–,–,–,–
O=[N+]([O-])c1ccc(Nc2ccccc2O)c2nonc12,–,–,–,·,231.6,–
CCOC(=O)C1CCN(C(=O)C(=O)Nc2ccc3nc4n(c(=O)c3c2)CCCCC4)CC1,–,–,–,–,–,–
COCCNC(=O)C1(C)CCCN(Cc2ccc3ccccc3c2Br)C1 (stereo not given),–,·,–,·,·,·
Cc1cccc(NC(=O)c2ccc(NCC3CCCO3)c([N+](=O)[O-])c2)c1 (stereo not given),–,–,–,–,121,–
CCCCOc1ccc(OCCCC)c2c1NC1(N2)C(=O)N(C(C)=O)c2ccccc21,–,–,–,–,105.1,–
O=C(Nc1ccc(Cl)c(Cl)c1)Nc1ccc(N2CCCC2)c(S(=O)(=O)Nc2ccccc2Cl)c1,–,–,–,–,–,–
Cc1ccc[n+](-c2nc([O-])sc2C=O)c1,–,–,–,–,69,–
CCN(CC)Cc1cc(Oc2ccc(O)c(CN(CC)CC)c2)ccc1O,–,·,·,·,·,·
CC1=NN(c2nc(-c3ccccc3)cs2)C(=O)C1,16,–,–,–,–,–
COc1cc(NCCCC(C)N)c2ncccc2c1 (stereo not given),8.7,·,–,·,–,·
CC(=O)c1sc(NC(=O)CS(=O)(=O)c2ccccc2)nc1C,–,–,–,–,–,–
CCN1CCN(c2cc(C)c3cc(NC(=O)c4ccc(C)c(C)c4)ccc3n2)CC1,–,–,–,–,58.8,–
CCC(=O)N1CCN(c2ccccc2NC(=S)NC(=O)c2cccc([N+](=O)[O-])c2)CC1,–,–,–,–,–,–
CC1CCCC(NC(=O)c2cccs2)C1C (stereo not given),–,–,–,–,–,–
Cc1cc(C)c(S(=O)(=O)n2c([N+](=O)[O-])cnc2C)cc1C,–,–,–,–,–,10
COc1cccc(/C=N/Nc2nc(C)cc(=O)[nH]2)c1OC,13,–,–,–,–,–
O=C(COC(=O)c1cc(-c2cccc3ccccc23)nc2ccccc12)NC1CCS(=O)(=O)C1 (stereo not given),–,–,–,–,291.9,–
COC(=O)CCc1c(C)[nH]c(=S)[nH]c1=O,–,–,–,–,–,–
CN(C)c1ccc(N=Cc2nc(-c3ccccc3)oc2OC(=O)c2cccc(Cl)c2)cc1,–,–,–,–,126,–
O=C(O)c1ccc(N=Nc2c(O)[nH]c3ccc(Br)cc23)cc1,–,–,–,–,–,–
COc1ccccc1NC(=O)C(=N\O)/C(C)=N/O,–,–,–,–,–,–
O=C(O)c1cccc2c1-c1ccccc1/C2=N\Nc1ccccc1,?,–,–,–,–,–
Cn1cc(C(=O)OCC(=O)NC2CCCCC2)c2ccccc21,–,–,–,–,–,–
O=C(Cc1cccs1)Nc1cccc(-c2nc3cc4ccccc4cc3[nH]2)c1,–,–,–,–,55.7,–
CCc1cccc2c(C(=O)CN3C(=O)NC4(CCCCC4)C3=O)c[nH]c12,13,–,–,–,–,–
